In the first experiment the target is ABCB11. Briefly: pooled miR-30 sensor sort-seq; sequence = guide strand. Particulars: shRNA.
In turn, TTCTTGTAACTCAACGTCGTAG gave a sensor-assay potency score (higher = more potent) of -0.168.

Sequence TTCTTCTCATCTTGTAACCTTG displayed a sensor-assay potency score (higher = more potent) of -0.836.

TTAGCTTTTGCATAACTTGGGG registered a sensor-assay potency score (higher = more potent) of -0.00733.

Sequence TTGACTATCATCCCGATCTGAG had a sensor-assay potency score (higher = more potent) of -0.211.

In turn, TAGAGTGAAGTAAACACCTTTC registered a sensor-assay potency score (higher = more potent) of -0.144.

As to TAACCATCTTCTGACATGCAGT, the sensor-assay potency score (higher = more potent) is -1.16.

TTTGCTGTCATGACCATCTATC: the sensor-assay potency score (higher = more potent) was -0.277.

TAGCTTTTGCATAACTTGGGGT yielded a sensor-assay potency score (higher = more potent) of 0.0681.

TACAACTGCAGAGATCACCCTG showed a sensor-assay potency score (higher = more potent) of 0.317.

The sequence TTGCACTCAGTACAACTGCAGA returned a sensor-assay potency score (higher = more potent) of -1.15.

The sequence TAGACTTATGATCTACAACAGC had a sensor-assay potency score (higher = more potent) of -1.33.

The target in the next experiment is ABCD4. The experiment is described as above. Particulars: shRNA.
Sequence TTACAGATCTCACACTTCCAGA returned a sensor-assay potency score (higher = more potent) of -0.864.

Consider TTCGCTGTCAGTCCTCCTGGTC, for which the sensor-assay potency score (higher = more potent) is -0.858.

TCTCATCATCGGCAGAACCTGA gave a sensor-assay potency score (higher = more potent) of -0.963.

In turn, TAGTAGACGAGGGTGAACGGGG had a sensor-assay potency score (higher = more potent) of -0.612.

With TAGTCAAAGGTGTTGATGCCGA, the sensor-assay potency score (higher = more potent) was -0.776.

Sequence ATCTGCATGTGCTTGAACCTAA gave a sensor-assay potency score (higher = more potent) of -0.448.

ATCGGCAGAACCTGAGTCGGGG yielded a sensor-assay potency score (higher = more potent) of -0.759.

For the sequence TAGAAGAGTCGGGCAAAGGAGA, the sensor-assay potency score (higher = more potent) is -1.06.

The sequence TCGATCTTCGCTGTCAGTCCTC had a sensor-assay potency score (higher = more potent) of -0.221.

The values are drawn from the OligoGym collection.
Also: reference of the scale not given here.
